FBW7 activator: human FBW7 E3 ligase activation, primary screen. Q969H0. AlphaScreen FBW7–phospho-cyclin E peptide binding, activator screen. normalized activity (activation), % at 26.1 µM. actives 0.13% (n = 650,000); in the data active = normalized activity above about 1.9%;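 also: purified mutant Fbw7 with reduced substrate affinity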
Target sequence (Q969H0 whole entry, looked up): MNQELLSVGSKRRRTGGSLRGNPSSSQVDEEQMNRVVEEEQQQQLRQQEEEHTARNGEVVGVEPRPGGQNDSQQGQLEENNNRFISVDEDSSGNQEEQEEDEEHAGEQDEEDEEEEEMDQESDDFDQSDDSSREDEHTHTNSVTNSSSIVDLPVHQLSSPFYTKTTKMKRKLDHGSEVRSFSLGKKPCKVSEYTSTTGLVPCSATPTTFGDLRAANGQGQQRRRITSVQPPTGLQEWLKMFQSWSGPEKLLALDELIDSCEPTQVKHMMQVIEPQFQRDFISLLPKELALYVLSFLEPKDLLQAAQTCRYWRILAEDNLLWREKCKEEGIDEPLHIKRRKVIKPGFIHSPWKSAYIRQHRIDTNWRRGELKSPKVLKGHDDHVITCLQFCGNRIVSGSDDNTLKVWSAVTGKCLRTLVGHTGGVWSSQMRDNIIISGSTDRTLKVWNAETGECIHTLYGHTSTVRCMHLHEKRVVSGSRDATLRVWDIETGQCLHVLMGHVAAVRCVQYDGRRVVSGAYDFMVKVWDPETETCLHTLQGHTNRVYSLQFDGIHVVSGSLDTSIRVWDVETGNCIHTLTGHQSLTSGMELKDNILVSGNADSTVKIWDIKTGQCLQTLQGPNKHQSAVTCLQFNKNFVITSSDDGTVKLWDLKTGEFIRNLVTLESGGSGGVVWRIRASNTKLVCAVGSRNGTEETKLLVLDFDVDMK
MITF inh: inhibitors of human MITF; actives 0.91% (n = 650,000); inhibition, % at 2.6 µM; AlphaScreen MITF homodimerization, bead proximity signal; AID 1259374; in the data active = inhibition above about 50%;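 also: 0% = vehicle wells with protein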
GPR151 ag: activators of human GPR151; actives 1% (n = 650,000); PathHunter beta-arrestin GPR151 cells, luminescence; AID 1508602; Q8TDV0; activation, % at 11.2 µM; in the data active = activation above about 4.9%;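 also: 0% = median of compound wells and 100% = cells with positive control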
TEAD-YAP block: TEAD-YAP interaction inhibition | HEK-TIYL cells, TEAD-Gal4/YAP UAS-luciferase luminescence | inhibition, % at 9.12 µM | actives 1.4% (n = 640,000) | AID 1259422; in the data active = inhibition above about 32%;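 also: 0% = median of test compound wells and 100% = reference inhibitor wells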
An asterisk follows results filed as active; ! = a repeat was not active. This is a sample that favours compounds with a hit; in the whole collection about 3.5% have one here.

SMILES	FBW7 activator	MITF inh	GPR151 ag	TEAD-YAP block
COc1ccc(SCC(=O)Nc2cccc(OC)c2)cc1	1	23	-1	-3
Cc1cccc(Cc2cnc(NC(=O)COc3ccccc3C)s2)c1	0	-2	1	54*
N#CC(C#N)C(C#N)(C#N)C1CCCC1=O (centres undefined)	-1	78*	-1	7
O=C(COC(=O)c1ccc2c(c1)OCO2)COC(=O)c1ccc2c(c1)OCO2	1	13	-1	8
O=C(CN1C(=O)c2ccccc2C1=O)OC(c1ccccc1)c1ccccc1	0	3	-1	-2
Cc1ccc(/C(N)=N/OC(=O)c2ccccc2[N+](=O)[O-])cc1	0	17	-2	-63
CC(C)c1ccc(CNC(=O)C(=O)NCc2cccnc2)cc1	0	-12	0	47*
Cc1ncsc1CCC(=O)N1CCC(C(=O)Nc2cccc(-c3ccco3)c2)CC1	0	11	1	8
CCCCC(=O)NC(c1cccs1)c1ccc2ccccc2c1O (centres undefined)	1	1	1	1
COc1ccc(Cl)cc1C(=O)NCc1ccc2c(c1)cc(C)n2C	0	-1	1	44*
CC(C)N(CCNc1nc(Nc2cccc(N(C)C)c2)nc2c1ncn2Cc1ccc(C(F)(F)F)cc1)C(C)C	1	16	5	-10
CCCS(=O)(=O)C(=C(Nc1ccc2ccccc2c1)Nc1ccc2ccccc2c1)S(=O)(=O)CCC	0	1	-1	-6
CC(=O)c1ccc(C(=O)NCCOc2ccccc2)cc1	1	0	-5	68*
Cc1ccnc(NC(=O)C2CCCC2)c1	0	16	0	-11
Cc1cc(C)n(CCCNCC(O)COCc2ccccc2)n1 (centres undefined)	0	38	0	5
Cc1cccc(Nc2nc(-c3c(C)nc4cc(C)ccn34)cs2)c1	0	-12	0	11
Cc1csc(NC(=O)C2CCN(S(=O)(=O)c3ccc4c(c3)CCC(=O)N4)CC2)n1	0	-8	1	2
CNC(=O)c1cncnc1Nc1cc(Nc2ccc3c(c2)CC(=O)N3)ncc1C(F)(F)F	0	2	0	25
COc1cccc(C2=CC(c3cc(OC)ccc3OC)n3nnnc3N2)c1 (centres undefined)	0	10	-2	50*
CCOc1ccc2c(c1)N(S(=O)(=O)c1ccc(NC(C)=O)cc1)C(C)(C)C=C2C	0	6	0	73*
CCOC(=O)N1CCN(c2nnnn2-c2ccccc2)CC1	1	7	-1	4
Cc1nc(N=Nc2cc(S(=O)(=O)O)c3cc([N+](=O)[O-])cc(S(=O)(=O)O)c3c2)c(COP(=O)(O)O)c(C=O)c1O	0	77*!	-1	-12
CCCOc1ccc(C2NC(=O)NC(C)=C2C(=O)OC2CCCCCC2)cc1 (centres undefined)	0	-13	1	2
CCOC(=O)Cc1csc(N/N=C\c2ccc(C(F)(F)F)cc2)n1	0	14	-1	61*
COc1ccc(-c2ncc(C(=O)NCCO)s2)cc1	0	1	-5	-15
SMILES	FBW7 activator	MITF inh	GPR151 ag	TEAD-YAP block
COc1cc(C(=O)N/C(=C/c2ccc(Br)cc2)C(=O)NC(CCC(=O)O)C(=O)O)cc(OC)c1OC (centres undefined)	0	2	0	-3
COc1ccc(C(NC(C)=O)c2c(O)ccc3ccccc23)cc1 (centres undefined)	0	-1	1	62*
COc1cccc(/C=N/NC(=O)COc2ccc3ccccc3c2)c1	0	3	1	-6
CC(=O)NC(c1ccccc1C)c1ccc2cccnc2c1O (centres undefined)	-1	24	-1	85*
COc1ccc2nc(NC(=O)c3sc4nc(C)ccc4c3N)sc2c1	0	-2	-1	39*
N=C1/C(=C\c2ccc(SCc3ccco3)o2)C(=O)N=C2SC(N3CCOCC3)=NN12	0	62*	1	-1
COC(=O)c1c(NC(=S)Nc2ccccc2)sc(Cc2ccccc2)c1C	0	6	1	-4
COc1cccc(C2=CC(c3ccccc3OC(F)F)n3ncnc3N2)c1 (centres undefined)	0	6	-1	52*
CCOc1cc(/C=N/NC(=O)C(=O)N/N=C/c2ccc(O)c(OCC)c2)ccc1O	0	-1	1	4
Cc1ccc2c(c1)N(C(=O)N1CCC(C(=O)NCc3cccc(F)c3)CC1)CC(C)O2 (centres undefined)	0	-5	-1	3
COc1ccccc1N1CCN(/N=C(\C)c2cccc(Br)c2)CC1	0	14	0	-28
Oc1ccc(CCNc2cc(Nc3ncccn3)ncn2)cc1	1	-13	0	42*
COc1ccc(-c2nc(NCCc3ccc(O)cc3)c3ncn(-c4ccsc4)c3n2)cc1	0	12	2	56*
O=C1C=C(NNC(=O)c2cccnc2)CO1	1	0	-1	6
O=[N+]([O-])c1cc(C(F)(F)F)ccc1Sc1nnnn1-c1ccccc1	0	2	0	2
Cc1ccc(S(=O)(=O)Nc2cc(C)c(O)c(C)c2Br)cc1	0	-4	1	10
COc1ccc(CN2CCOCC2)c2ccccc12	0	16	0	8
COc1ccc(N2C(=O)NC3CC2(C)Oc2ccc(Cl)cc23)cc1OC (centres undefined)	2.2*	-1	1	6
CS(=O)(=O)N1CCN(c2ccccc2NC(=O)c2ccc([N+](=O)[O-])o2)CC1	0	5	-1	5
COc1ccc(C2=NN(C(=O)CSc3nnc(CNC(=O)c4ccco4)n3-c3cc(C)ccc3C)C(c3ccc(OC)cc3)C2)cc1 (centres undefined)	3.6*	-1	1	-5
CN1CCN(c2cc(-c3ccncc3)nc(-c3cccnc3)n2)CC1	0	0	3	61*
O=C(CCc1ccco1)N1CCCC(c2[nH]ncc2-c2ccccc2)C1 (centres undefined)	0	13	1	10
O=C(Nc1ccc2c(c1)CN(C(=O)c1ccco1)CC2)c1ccc(F)c(F)c1	0	-1	1	-13
Cc1ccc(Oc2ncnc3c2cnn3-c2ccccc2)cc1	0	8	1	51*
Oc1c(C(Nc2cccnc2)c2ccsc2)ccc2cccnc12 (centres undefined)	0	18	1	50*
CSc1ccccc1C(=O)Nc1nc2nc(C)cc(C)c2s1	8.8*	3	0	-12
CCCNc1ccnc2c(-c3cccc(C(=O)O)c3)cnn12	0	-10	-7	103*
OCCCNCC(O)Cn1c2ccc(Cl)cc2c2cc(Cl)ccc21 (centres undefined)	1	9	2	-11

Compound activity: PubChem BioAssay, The Scripps Research Institute Molecular Screening Center
